# Assay outcomes deposited in PubChem BioAssay by National Center for Advancing Translational Sciences (NCATS).
# DT40 TDP1 no CPT = qHTS for Inhibitors of human tyrosyl-DNA phosphodiesterase 1 (TDP1): qHTS in cells in absence of CPT; DT40 Tdp1-/- hTDP1 cells, no CPT, ATP luminescence, 48 h; Potency, µM (top dose mostly 46.2 µM), usual class: inhibitors; 15% of 420,000 active; AID 686978, 2013; note: nearly all actives have a fitted effect of over 55% in size
#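 Cells were dispensed at 400 per well, compounds added by pin tool, plates incubated ≥48 hr at 37 °C, then CellTiter-Glo added for 30 min at room temperature before luminescence reading. Line: DT40 Tdp1-/- complemented with hTDP1; camptothecin omitted.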
# 12-LOX inh = inhibitors of human 12S-lipoxygenase ALOX12; P18054; purified 12hLO, xylenol orange hydroperoxide absorbance; Potency, µM (doses to about 108 µM), most hits filed as inhibitors; 1.1% of 580,000 active
# Target sequence (P18054 whole entry, looked up): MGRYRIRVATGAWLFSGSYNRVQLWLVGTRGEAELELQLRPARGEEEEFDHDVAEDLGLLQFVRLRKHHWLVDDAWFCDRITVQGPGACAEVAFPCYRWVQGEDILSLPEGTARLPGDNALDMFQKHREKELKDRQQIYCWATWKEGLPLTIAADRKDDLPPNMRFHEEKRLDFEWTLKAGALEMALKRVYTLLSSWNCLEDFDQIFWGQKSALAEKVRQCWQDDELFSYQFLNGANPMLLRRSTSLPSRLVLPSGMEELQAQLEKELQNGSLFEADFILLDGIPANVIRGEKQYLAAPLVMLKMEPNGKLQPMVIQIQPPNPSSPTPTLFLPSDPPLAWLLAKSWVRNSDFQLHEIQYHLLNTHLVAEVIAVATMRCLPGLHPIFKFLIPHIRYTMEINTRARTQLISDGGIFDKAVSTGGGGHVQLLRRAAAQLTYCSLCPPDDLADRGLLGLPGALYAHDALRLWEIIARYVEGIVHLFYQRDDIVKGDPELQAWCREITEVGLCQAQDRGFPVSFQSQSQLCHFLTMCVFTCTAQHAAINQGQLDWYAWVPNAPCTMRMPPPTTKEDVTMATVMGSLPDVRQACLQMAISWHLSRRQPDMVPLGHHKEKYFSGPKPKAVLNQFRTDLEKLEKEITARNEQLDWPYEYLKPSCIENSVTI
#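 Purified human 12hLO at 150 nM in 25 mM Hepes, 0.01% Triton X-100, pH 7.0, preincubated 15 min at room temperature with compound. Reaction started with 40 uM arachidonic acid, 30 min at room temperature. Hydroperoxide measured by Fe-xylenol orange, 573/405 nm absorbance ratio.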
# HT1080 IDH1KD tx = kills HT-1080 cells with IDH1 knockdown; HT-1080 IDH1 knockdown viability, ATP luminescence, 48 h; 2% of 360,000 active; AID 686971; Potency, µM (highest dose often 46.1 µM), actives largely listed as cytotoxic
#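 Luminescent ATP read-out (CellTiter-Glo, 10 min at room temperature) after 48 h compound exposure at 37 °C gave viability of IDH1-knockdown HT-1080 cells. Activity was normalised to DMSO and cell-free wells, then fitted as concentration-response curves.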
# HT1080-NT tox = kills 2HG-producing HT-1080-NT fibrosarcoma cells. HT-1080-NT fibrosarcoma viability, CellTiter-Glo ATP luminescence, 48 h. Potency, µM (top dose mostly 46.1 µM), most hits filed as cytotoxic. 1.6% of 360,000 active. AID 686970;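 note: NT is the 2HG producing partner of a matched IDH1 knockdown line; nearly all actives have a fitted effect of over 55% in size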
#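 Luminescent CellTiter-Glo readout after 48 hours of compound exposure at 37 degrees C defined viability of HT-1080-NT cells. Activity was normalized to DMSO wells and cell-free media wells; concentration-response curves were fitted and assigned curve classes.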
# IL1B secr inh = inflammasome signaling inhibition, IL-1 beta readout; THP-1 LPS/ATP IL-1B secretion, AlphaLISA, 16 h; active compounds read low; activity change, % at 57.5 µM; 4.7% of 360,000 active; in the data active = activity change below about -50%; inconclusive = mostly about -30% to -49%
#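 Secreted IL-1B measured by AlphaLISA bead assay after 16 h compound exposure of THP-1 cells; compounds (final up to 57.5 uM) added 1 h before LPS (250 ng/mL) and ATP (1.25 mM) stimulation; lower signal means less secretion.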
# DT40 TDP1 CPT = growth inhibition of DT40 Tdp1-/-;hTDP1 cells with camptothecin (screen for TDP1 inhibitors). 12% of 420,000 active. chicken DT40 Tdp1-/-;hTDP1 cells + 20 nM CPT, ATP luminescence, 48 h. AID 686979. Potency, µM (highest dose often 46.2 µM), hits mostly inhibitors; note: nearly all actives have a fitted effect of over 55% in size
#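 Chicken DT40 Tdp1-/- cells stably complemented with human TDP1 were seeded at 400 cells/well in medium containing 20 nM camptothecin, exposed to pin-transferred compounds, and grown at 37 °C for at least 48 hr. Viability was read as ATP luminescence.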
# A number is an active result; n = inactive; u = inconclusive; x = no result shown. The entries come from a sample that favours hits as a whole. Unless noted, calls come from the whole dose curve; as a rule, active = well fitted curve in the direction sought with a large enough effect; inconclusive = small, poorly fitted or top-dose-only effect, or another doubt; inactive = no such curve, though single readings can be large; an effect the other way counts as inactive or inconclusive.
SMILES,DT40 TDP1 no CPT,12-LOX inh,HT1080 IDH1KD tx,HT1080-NT tox,IL1B secr inh,DT40 TDP1 CPT
Cc1ccc(C)c(C(=O)NC2CCCN(c3cc(-c4ccccc4)[nH]n3)C2)c1 (configuration not stated),x,n,x,x,x,x
CNC(=O)c1c(NC(=O)Cc2coc3ccc(C)cc23)sc2c1CCCC2,18µM,n,x,x,x,u
c1ccc(-c2cnc3n2C[C@H](CNCc2cccs2)OC3)cc1,x,n,x,x,x,x
Cc1cc(NS(=O)(=O)c2ccc(NC(=S)NC(=O)c3ccc(Br)cc3)cc2)no1,n,10µM,n,n,n,n
COc1ccc(NC(=S)N(CCc2c(C)[nH]c3ccc(C)cc23)Cc2ccco2)cc1,u,n,n,n,n,u
Cc1ccc(NC(=O)C2CCCN(c3nnc(-n4c(C)ccc4C)s3)C2)cc1Cl (configuration not stated),21µM,n,x,x,x,u
COc1cc2c(-c3cc(Br)ccc3O)nc3c(c(C)nn3-c3ccccc3)c2cc1OC,n,n,x,x,x,u
CCOC(=O)c1cccc(OCc2ccc(C#N)cc2)c1,x,n,x,x,x,x
O=C(Cn1c(=O)n(Cc2ccccc2)c(=O)c2sc3ccccc3c21)Nc1ccc(F)cc1,15µM,n,x,x,x,15µM
CCCCCc1c(CC)ncn1CCc1ccccc1OC,2.91µM,n,u,25.9µM,u,4.61µM
CCOC(=O)c1cc(-c2ccc(C)cc2)n(CCC(=O)N2CCN(c3ccccn3)CC2)c1C,23µM,u,n,n,-56,23µM
COCCNCCCCSc1ccc(Cl)cc1,18µM,u,n,n,n,15µM
COc1ccc(/C=N/OC(=O)Nc2ccccc2OC)cc1,1.6µM,n,5.8µM,9.2µM,n,1.5µM
CCOC(=O)C1CCCN(S(=O)(=O)c2csc(C(N)=O)c2)C1 (configuration not stated),15µM,n,x,x,x,u
COc1ccc(N2CCN(C(c3cccc(OC)c3OC)c3nnnn3C3CCCC3)CC2)cc1 (configuration not stated),u,u,n,n,u,u
COc1cccc(-c2cc(C(=O)N3CCN(C(=O)c4ccc(Br)o4)CC3)[nH]n2)c1,x,n,x,x,x,x
Cc1ccc(S(=O)(=O)/N=C(/Nc2ccc(F)cc2F)c2ccc(F)cc2)cc1,n,n,n,n,n,n
CCc1ccc(-c2nc3cc(NC(=O)c4cc5ccccc5cc4OC)ccc3o2)cc1,13µM,n,x,x,x,u
O=C1CCCN1CCCN1C(=O)[C@H]2CN(Cc3ccccc3Cl)C[C@H]2C1=O,x,n,x,x,x,x
S=C(N/N=C/c1ccccc1Cl)Nc1cccc(Cl)c1Cl,10µM,n,u,u,n,u
Cc1ccc(NC(=O)Cn2c(=O)n(C)c(=O)c3sc(N4CCCC4)nc32)c(Cl)c1,x,n,x,x,x,x
CCCCCCCC1CC(/C(C)=N/NC(N)=O)OC1=O (configuration not stated),u,n,n,n,n,18µM
C#CC[N+](C)(C)CCCCCCCCCC,2.31µM,n,11.6µM,u,-79.8,2.06µM
COC(=O)c1cc(-c2cccc(OC)c2)nc2ccccc12,x,n,x,x,x,x
Cc1ccc(-c2nc(=Nc3ccccc3)sn2-c2ccccc2)cc1,3.16µM,x,x,x,x,3.55µM
SMILES,DT40 TDP1 no CPT,12-LOX inh,HT1080 IDH1KD tx,HT1080-NT tox,IL1B secr inh,DT40 TDP1 CPT
COc1ccccc1NS(=O)(=O)c1ccc(-c2cnc(C)o2)cc1,x,n,x,x,x,x
COc1cccc(OCC2CN(Cc3cccc(C(F)(F)F)c3)C(=O)c3c(ccnc3-c3ccc(OCC(=O)O)cc3)O2)c1OC (configuration not stated),x,n,x,x,x,x
COc1cccc(C(=O)N2c3cc(C)ccc3C(C)(c3ccccc3)CC2(C)C)c1 (configuration not stated),14.6µM,n,x,x,x,u
COc1ccc(OC)c2sc(N(Cc3cccnc3)C(=O)c3ccco3)nc12,21µM,u,x,x,x,u
COc1ccc(C(=O)N(Cc2cc(OC)c(OC)c(OC)c2)c2ccccn2)cc1,21µM,n,x,x,x,u
O=C(C(=NNc1ccccc1)C(=S)Nc1ccccc1)c1ccccc1,u,x,n,u,n,29µM
O=C(O)CCC(=O)Nc1cccc(-c2csc(-c3ccccc3)n2)c1,u,n,n,n,n,n
COCCNC(=O)NC(=O)CN(CC(C)C)C1CC1,x,n,x,x,x,x
COc1ccc(N2CCN(C(=O)c3ccc(CS(=O)(=O)c4ccc(OC)cc4)o3)CC2)cc1,n,n,n,u,n,n
COc1ccc(-c2cc(-c3ccccc3)c(C#N)c(=S)[nH]2)cc1,n,n,n,n,n,n
C[C@@H]1CC=C[C@@H]2[C@H]1C(=O)N(Cc1ccccc1)[C@H]2c1ccccc1Br,16µM,n,u,u,n,18µM
Cc1ccc(C(=O)c2c(N)c(-c3nc4ccccc4[nH]3)c3ccccn23)cc1,x,n,x,x,x,x
COc1ccc(OC)c(CN2CCC(Cc3ccccc3)CC2)c1,16.4µM,u,n,u,n,u
CN(CC1CCOC1)C(=O)Nc1c(F)cccc1F (configuration not stated),x,n,x,x,x,x
CNC(=O)NC(=O)CN(C)C(C)C1CC1 (configuration not stated),x,n,x,x,x,x
Cc1cccc(N2CCN(C(=O)[C@H](C)N3C(=O)C4CC=CCC4C3=O)CC2)c1C (some centres not stated),25.9µM,n,n,n,n,23.1µM
CC(C)(C)C(=O)N1CCN(c2ncccc2C(F)(F)F)CC1,n,n,n,n,n,n
Cc1ccc(CNc2ncnc3c2c(-c2ccccc2)cn3-c2cccc(Cl)c2)cc1,18µM,n,x,x,x,u
COc1cc(/C=C2/SC(=S)NC2=O)ccc1OS(=O)(=O)c1ccc(C)cc1,15µM,x,u,u,-53,u
CCOc1ccc2c(c1)c(=O)c(C(=O)c1ccccc1)cn2Cc1ccccc1F,21µM,n,x,x,x,u
COc1ccccc1C(CNc1nc(C(F)(F)F)nc2ccccc12)N(C)C (configuration not stated),21µM,n,n,n,n,u
COc1ccc(C2C3=C(CC(C)(C)CC3=O)Oc3ncn(CC(C)C)c(=N)c32)cc1 (configuration not stated),u,n,n,n,-59.9,u
Cc1cc(C)cc(NC(=O)NCc2c(C)nn(C)c2C)c1,x,n,x,x,x,x
